In PubChem BioAssay (NCATS):
Results filed as inconclusive are left out. The source made the active and inactive calls. The call rests on the fitted dose curve.

test: Primary qHTS for inhibitors of SARS-S pseudo-typed particle cell entry (AID 1479145); details: SARS-S pseudotyped particle cell entry, luciferase reporter; series mostly up to 57.1 µM; activity change, negative = inhibition: at the top concentration; further: nearly all actives have a fitted effect of over 45% in size
On the % scale 0 is the no-effect control and ±100 the full control effect.

SMILES	activity change, negative = inhibition	outcome
CC(C)(O)[C@@H]1[C@H]2OC(=O)[C@@H]1[C@]1(O)C[C@H]3O[C@]34C(=O)O[C@H]2[C@]14C	1.51% (inactive)	–
O=C(OCCN1CCCCC1)C(O)(c1ccccc1)c1ccccc1	–	inactive
O=[N+]([O-])c1ccccc1	-11% (inactive)	–
CC[C@H](C)[C@H]1O[C@]2(C=C[C@@H]1C)C[C@@H]1C[C@@H](C/C=C(\C)[C@@H](O[C@H]3C[C@H](OC)[C@@H](O[C@H]4C[C@H](OC)[C@@H](O)[C@H](C)O4)[C@H](C)O3)[C@@H](C)/C=C/C=C3\CO[C@@H]4[C@H](O)C(C)=C[C@@H](C(=O)O1)[C@]34O)O2	-19.7% (inactive)	–
C=CC[C@]1(O)CC[C@H]2[C@@H]3CCC4=CCCC[C@@H]4[C@H]3CC[C@@]21C	–	inactive [at 114 µM]
CC[N+](C)(CC)CCOC(=O)C(O)(c1ccccc1)c1ccccc1	-22% (inactive)	–
CC(C)CCON=O	–	inactive
O=C/C=C/c1ccccc1	-0.661% (inactive)	–
C/C(=C\c1csc(C)n1)[C@@H]1C[C@@H]2O[C@]2(C)CCC[C@H](C)[C@H](O)[C@@H](C)C(=O)C(C)(C)[C@@H](O)CC(=O)O1	-3.19% (inactive)	–
CCNC1(c2cccs2)CCCCC1=O (stereo unspecified)	1.69% (inactive)	–
CCCCCCCCCC(=O)O[C@H]1CC[C@H]2[C@@H]3CCC4=CC(=O)CC[C@]4(C)[C@H]3CC[C@]12C	-6.7% (inactive)	–
CCCCC[C@@H](O)C1C(=O)OC(C)[C@H](O)/C=C/C=C/C=C/C=C/C=C(\C)C(O)C(O)C(O)C[C@H](O)C[C@H](O)C[C@H](O)C[C@H](O)C[C@@H]1O (stereo partly specified)	0.961% (inactive)	–
CN1[C@H]2CC[C@@H]1[C@@H](C(=O)O)[C@@H](OC(=O)c1ccccc1)C2	0.0574% [at 114 µM] (inactive)	–
CC(N)Cc1ccc(O)cc1 (stereo unspecified)	-4.68% (inactive)	–
NCC(O)c1cccc(O)c1 (stereo unspecified)	-18.2% (inactive)	–
C[C@@H](CO)NC(=O)[C@@H]1C=C2c3cccc4[nH]cc(c34)C[C@H]2N(C)C1	-32% (inactive)	–
